PINK1 expr mod: A Quantitative High throughput Screen to Identify Chemical Modulators of PINK1 Expression; PINK1 immunofluorescence, high-content cytometry, 24 h; Potency, µM (titrated, usually from 76.6 µM), inactives show top-dose activation (PINK1 increase), most hits filed as activators; 0.2% of 410,000 active; active = well fitted activation curve with a large enough effect; inconclusive = small, poorly fitted or top-dose-only effect; cell line not stated here; also: potency is read from the fitted curve at half-maximal effect; % of control where 0% means no effect; nearly all actives have a fitted effect of over 65% in size
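A stable cell line was treated with compounds at 5 concentrations for 24 hours, with CCCP as control. PINK1 levels and mitochondrial localization were measured by immunofluorescence with mitochondrial, cell and nuclear markers after fixation, read by laser-scanning cytometry.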
IL1B secr inh: qHTS for Inhibitors of Inflammasome Signaling: IL-1-beta AlphaLISA Primary Screen; 4.7% of 360,000 active; THP-1 LPS/ATP IL-1B secretion, AlphaLISA, 16 h; active compounds read low; AID 743279, 2014; activity change, % at 57.5 µM; in the data active = activity change below about -50%; inconclusive = mostly about -30% to -49%; also: % is scaled to controls: 0 for no effect and ±100 for the full control effect
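Secreted IL-1B measured by AlphaLISA bead assay after 16 h compound exposure of THP-1 cells; compounds (final up to 57.5 uM) added 1 h before LPS (250 ng/mL) and ATP (1.25 mM) stimulation; lower signal means less secretion.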
ATXN viability: Viability Counterscreen for Primary qHTS for Inhibitors of ATXN expression. AID 651635, 2014. 0.49% of 400,000 active. S2 cells (HEK-293 line with an ATXN2-luciferase reporter) viability, CellTiter-Fluor protease fluorescence, 24 h. Potency, µM (series often up to 56.7 µM), usual class: cytotoxic; also: potency is read from the fitted curve at half-maximal effect; nearly all actives have a fitted effect of over 40% in size
SW480 rereplic: A quantitative high throughput screen for small molecules that induce DNA re-replication in SW480 colon adenocarcinoma cells; SW480 DNA re-replication, Hoechst DNA content imaging, 48 h; 1.8% of 340,000 active; Potency, µM (highest dose often 46.1 µM), for the others: at the top dose re-replication activation, actives largely listed as activators; also: potency is read from the fitted curve at half-maximal effect; % of control where 0% means no effect; nearly all actives have a fitted effect of over 55% in size
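Compounds, transferred as 23 nL by pin tool, were incubated with cells for 48 hr; DNA content per nucleus was then quantified by Hoechst staining and fluorescence plate imaging.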
MCF10A rereplic: A quantitative high throughput screen for small molecules that induce DNA re-replication in MCF 10a normal breast cells; MCF 10A DNA re-replication, Hoechst nuclear intensity, 48 h; 2.9% of 350,000 active; Potency, µM (highest dose often 46.1 µM), for the others: top-dose activity, positive = re-replication, hits mostly activators; also: potency is read from the fitted curve at half-maximal effect; % of control where 0% means no effect; nearly all actives have a fitted effect of over 50% in size
ATXN2 expr inh: Primary qHTS for Inhibitors of ATXN expression. HEK-293 ATXN2-luciferase reporter, luminescence, 24 h. Potency, µM (doses to about 57 µM), inactives show at the top dose activity change, negative = inhibition, most hits filed as inhibitors. 0.72% of 360,000 active; also: potency is read from the fitted curve at half-maximal effect; % is scaled to controls: 0 for no effect and ±100 for the full control effect; nearly all actives have a fitted effect of over 55% in size
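qHTS (up to 57 uM final) was run with 24 h compound exposure of reporter cells at 37 °C. Each well was multiplexed: SteadyGlo luminescence measured ATXN2-luciferase expression after a fluorogenic Gly-Phe-AFC viability readout (25 uM final).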
Starred values were filed as active, the others as inactive; i = inactive; u = inconclusive; x = not tested or not shown; ! = not active in a repeat; [ ] = dose if it differs, or a comment. A selection: hits, their analogues and other compounds. The true share with any hit is near 7.1%. Unless noted, calls follow the shape of the dose curve; as a rule, active = well fitted curve in the direction sought with a large enough effect; inconclusive = small, poorly fitted or top-dose-only effect, or another doubt; inactive = no such curve, though single readings can be large; an effect the other way counts as inactive or inconclusive.

SMILES	PINK1 expr mod	IL1B secr inh	ATXN viability	SW480 rereplic	MCF10A rereplic	ATXN2 expr inh
CC(=O)c1c(C)[nH]c(C(=O)NNC(=O)COc2ccc(Cl)cc2C)c1C	1%	-29	i	-20%	7.1µM*	-10%
COc1ccc(NC(=S)NCCc2c(C)[nH]c3ccc(OC)cc23)cc1	1%	-52*	i	-9%	-10%	12%
CCOC(=O)N1CCC(N(CCN(C)C)C(=S)Nc2ccc(Oc3ccccc3)cc2)CC1	-3%	-89*	u	8%	u	-21%
CCOC(=O)c1cc(C#N)c(N2CCN(C(=O)c3ccccc3)CC2)nc1C(F)(F)F	0%	4	i	15µM*	-7%	-32%
Cn1c(SCC(=O)N/N=C/c2ccco2)nc2ccccc21	0%	-26	i	-10%	-10%	-1%
COc1ccc(OC)c(CNC(=O)c2nn(-c3ccc(OC)c(Cl)c3)c(=O)c3c2c2ccccc2n3C)c1	1%	x	i	x	x	2%
O[C@@H]1CN(Cc2ccc(-n3cccn3)cc2)CC[C@H]1N1CCN(c2ccccc2F)CC1	0%	-62*	u	u	u	u
CN1C(=O)/C(=C/c2cccc(Cl)c2)Sc2ccc(C(=O)N3CCOCC3)cc21	0%	-5	i	u	21µM*	u
Cc1ccc(NC(=O)CCN2CCC(Cc3ccccc3)CC2)cc1	7%	-82*	i	0%	5%	-9%
COc1ccc(N2CCN(C(=O)CN3C(=O)COc4ccc(S(=O)(=O)N5CCC(C)CC5)cc43)CC2)cc1	-2%	x	u	x	x	6%
O=C(Cn1cnc2onc(-c3ccc(F)cc3)c2c1=O)N1CCN(c2ccc(F)cc2)CC1	-2%	x	i	x	x	u
O=C(c1ccc2ncsc2c1)N1CCN(c2ccccc2Cl)CC1	2%	-66*	i	28%	28%	8%
O=C(CSc1nc2c(sc3ccccc32)c(=O)n1CCCN1CCCC1)NCc1ccco1	2%	-70*	u	51%	u	-4%
COc1ccc(C(=O)CN2CCN(S(=O)(=O)c3ccc(C(C)C)cc3)CC2)cc1	0%	x	i	x	x	-15%
CCN1CCN(C(=O)c2ccc(CNS(=O)(=O)c3cccc(OC)c3)cc2)CC1	2%	16	i	-5%	13%	0%
Cc1ccc2c(=O)cc(C(=O)Nc3nc4ccc(Cl)cc4s3)oc2c1	4%	x	i	x	x	11%
COc1ccc(Nc2nc(N3CCN(S(C)(=O)=O)CC3)nc3ccccc23)c(OC)c1	5%	16	i	11%[1.84 µM]	-9%	-2%
Cc1ccc(C)c(-n2c3nc(=O)[nH]c(=O)c-3cc3cc([N+](=O)[O-])ccc32)c1	-2%	-99*	u	3.2µM*	u	u
CSCc1ccc(C(=O)NC(C)c2cnn(-c3ccccn3)c2C)o1 (stereo unspecified)	4%	0	i	2%	4%	17%
CCc1nc2sc3c(c2c(=O)n1NC(=O)CCl)CCCC3	0%[38.3 µM]	-77*	i	17%	u	1%
COc1ccc(N2C3=C(C(=O)CC(C)(C)C3)C(c3ccccc3OC)C3=C2CC(C)(C)CC3=O)cc1	0%	-86*	x	18µM*	16µM*	-21%
O=S(=O)(Cc1nnnn1-c1ccc(Br)cc1)c1ccccc1	3%	-22	i	x	x	x
CC(=O)N(Cc1ccc(F)cc1)c1cccc(C)c1C	3%	21	i	u	-15%	x
COc1ccc(-c2csc3ncnc(Sc4nnnn4C)c23)cc1	1%	x	u	-4%	u	20µM*
O=C(c1ccc(NS(=O)(=O)c2ccccc2)cc1)N1CCCCCC1	1%	i	i	-5%	-2%	0%
SMILES	PINK1 expr mod	IL1B secr inh	ATXN viability	SW480 rereplic	MCF10A rereplic	ATXN2 expr inh
CCOCC(=O)Nc1ccc([N+](=O)[O-])cc1OC	1%	-62*	i	6%	0%	8%[11.3 µM]
NC(N)=NN=C1c2ccccc2-c2ccccc21	1%	-64*	i	3%	14%	-23%
NNC(=O)c1ccc(COc2cccc3ccccc23)cc1	2%	24	i	-4%	-3%	8%
Cc1cc(C(=O)N(Cc2cc3cc4c(cc3nc2N2CCOCC2)CCC4)CC2CCCO2)c(=O)[nH]c1C (stereo unspecified)	0%	x	i	x	x	x
Cc1ccc2nc(CSc3nc(C)cc(C)c3C#N)[nH]c2c1	5%[38.3 µM]	27	x	4.6µM*	1.8µM*	129%
CC(Oc1ccccc1)C(=O)Nc1nc(-c2ccncc2)cs1 (stereo unspecified)	2%	-14	i	-4%	8%	3%
O=C(NCCc1ccccc1)c1cnc2sc(N3CCCCCC3)nn2c1=O	1%	x	x	x	x	x
Cc1ccn2c(Nc3ccccc3C)c(-c3ccccn3)nc2c1	u	0	x	4%	u	4µM*
Cc1ccc2nc(C)cc(N/N=C/c3cccnc3)c2c1	-1%	-9	i	-143%	-1%	24%
Cc1cc(C)cc(C(=O)N(Cc2nc(-c3ccc(Cl)cc3)no2)C(C)C)c1	2%	x	i	x	x	15%
O=c1c2c3c(sc2ncn1/N=C/c1ccc(Br)o1)CCCC3	5%[38.3 µM]	u	i	2%	5%	10%
COc1ccc(C2=Nn3c(nnc3-c3ccccc3OC)SC2)cc1OCC1CC1	4%	x	u	2.3µM*	u	-33%
OCCCNCc1ccc(N(c2ccccc2)c2ccccc2)cc1	-2%	-94*	u	u	38%	u
Cn1c(SCc2ccc(C#N)cc2Cl)nc2ccccc21	-7%[38.3 µM]	-71*	i	0%	3%	116%
Cc1cc([N+](=O)[O-])ccc1NCc1ccc2c(c1)OCCO2	-1%	-51*	u	-57%	u	26%
O=CNc1c(Cl)cc2c(c1Cl)Cc1cc([N+](=O)[O-])ccc1-2	-1%	11	i	21µM*	u	-6%
O=C(CCl)N=c1sccn1Cc1cccc2ccccc12	-1%	-102*	u	u	u	0.03µM*
Cc1nc(NC(=O)c2ccc(F)cc2)sc1C(=O)Nc1ccc2c(c1)CCC2	x	3	i	u	-8%	6%
Cc1nc2ccc(S(=O)(=O)Nc3cccc(-c4nc5cccnc5s4)c3)cc2s1	7%	56	i	2%	6.5µM*	-22%
O=C(Nc1cccc2ncccc12)c1cc([N+](=O)[O-])ccc1Cl	1%	-88*	i	u	u	-18%
O=C1CCC(=O)O1	1%	-54*	i	u	-33%	0%
CC(C)CC(=O)Nc1ccc(N2CCN(C(=O)c3cccs3)CC2)cc1	5%	-12	i	3%	-3%	-11%
Cc1cc2cc(C(c3nnnn3C3CCCC3)N(Cc3cccnc3)Cc3ccco3)c(=O)[nH]c2cc1C (stereo unspecified)	5%[38.3 µM]	u	i	u	u	-12%
